Screening results deposited in PubChem by National Center for Advancing Translational Sciences (NCATS).
PKM2 act: qHTS Assay for Activators of Human Muscle isoform 2 Pyruvate Kinase; Pyruvate kinase PKM (Homo sapiens), P14618; AID 1631, 2009; Potency, µM (titrated, usually from 57.5 µM), for the others: at the highest dose activation, most hits filed as activators; 0.34% of 260,000 active; purified PKM2, Kinase-Glo ATP luminescence, activation; response scale: 0% is enzyme alone, no compound; further: potency means the concentration at half of the fitted maximal effect; on the % scale 0 is the no-effect control and ±100 the full control effect; nearly all actives have a fitted effect of over 55% in size
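ATP formation by purified human PK-M2, quantified via coupled luciferase luminescence after 1 h at room temperature with 0.1 mM ADP and 0.5 mM PEP final.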
B2AR arrestin: qHTS assay of beta-arrestin-biased ligands of beta2-adrenergic receptor | Beta-2 adrenergic receptor (Homo sapiens), P07550 | beta-arrestin recruitment to beta2AR, cell-based reporter | Potency, µM (doses to about 46.1 µM), for inactives: top-dose activation, hits mostly activators | 0.02% of 330,000 active | AID 492947, 2010;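 further: potency means the concentration at half of the fitted maximal effect; 0% = DMSO controls and full agonism = EC100 isoproterenol or metaproterenol; nearly all actives have a fitted effect of over 65% in size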
Target sequence (P07550 whole entry, looked up): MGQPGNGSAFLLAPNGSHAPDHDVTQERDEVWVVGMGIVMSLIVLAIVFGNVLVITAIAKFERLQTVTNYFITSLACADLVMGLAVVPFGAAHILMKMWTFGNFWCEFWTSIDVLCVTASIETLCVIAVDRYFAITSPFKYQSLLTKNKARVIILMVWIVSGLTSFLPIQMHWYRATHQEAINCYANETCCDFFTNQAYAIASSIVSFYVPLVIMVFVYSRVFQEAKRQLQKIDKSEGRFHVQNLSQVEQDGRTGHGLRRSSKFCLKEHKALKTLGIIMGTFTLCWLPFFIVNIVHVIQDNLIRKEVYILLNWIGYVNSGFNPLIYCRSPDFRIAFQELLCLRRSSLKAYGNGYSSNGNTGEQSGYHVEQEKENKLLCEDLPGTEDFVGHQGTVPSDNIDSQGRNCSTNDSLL
IL-2 act: qHTS of IL-2 Activators; 0.065% of 360,000 active; AID 652025, 2013; IL-2 activation reporter assay, cell-based qHTS; stimulated with anti-CD3/CD4/CD28 beads; in transgenic mouse T cells; activation, % (series mostly up to about 46 µM); in the data active means activation above about 50%; inconclusive means mostly about 30% to 49%; further: 0% is about no effect
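EGFP and DsRed fluorescence is measured by plate cytometry in unstimulated transgenic mouse T cells exposed to compound for 60 minutes, then stimulated 18 hours at 37 degrees C with anti-CD3/anti-CD4 beads plus anti-CD28.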
PINK1 modulator: A Quantitative High throughput Screen to Identify Chemical Modulators of PINK1 Expression; PINK1 immunofluorescence, high-content cytometry, 24 h; Potency, µM (highest dose often 76.6 µM), for the others: at the top dose activation (PINK1 increase), usual class: activators; 0.2% of 410,000 active; AID 624263, 2012; active means well fitted activation curve with a large enough effect; inconclusive means small, poorly fitted or top-dose-only effect; cell line not stated here; further: potency means the concentration at half of the fitted maximal effect; % of control where 0% means no effect; nearly all actives have a fitted effect of over 65% in size
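Stable cell line treated 24 h with compounds at 5 concentrations (CCCP controls), then fixed and immunostained for PINK1 plus nuclear and cell stains; PINK1 immunofluorescence quantified by laser-scanning microplate cytometry.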
Epigenetic derep: Quantitative High-Throughput Screen for Regulators of Epigenetic Control; Potency, µM (doses to about 53.9 µM), inactives show at the highest dose GFP activation, hits mostly activators; murine LDR cells, GFP reporter derepression, 30 h; 0.2% of 280,000 active; further: potency means the concentration at half of the fitted maximal effect; % of control where 0% means no effect; nearly all actives have a fitted effect of over 60% in size
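Readout is the number of GFP-expressing murine LDR cells, counted by cytometry following washing. Cells were treated with compound for 30 h at 37 C; the stably integrated CMV-GFP locus is normally silent.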
* hit, by the source's call; ? = inconclusive; / = not tested or not shown; [ ] = remark or other dose. Only some compounds are listed: those with a hit (about 0.58% of all), similar ones and a draw of the others. Unless noted, the call rests on the fitted dose curve; in most records, active means well fitted curve in the direction sought with a large enough effect; inconclusive means small, poorly fitted or top-dose-only effect, or another doubt; inactive means no such curve, though single readings can be large; an effect the other way counts as inactive or inconclusive.

SMILES | PKM2 act | B2AR arrestin | IL-2 act | PINK1 modulator | Epigenetic derep
Cn1c(SCC2CCCO2)nnc1C1CCN(Cc2ccc(-c3cccc(Cl)c3)o2)CC1 (centres undefined) | / | / | / | -1% | /
CC(C)n1c(SCC(=O)Nc2ccccc2)nc2c1c(=O)n(C)c(=O)n2C | 14µM* | -2% | 2 | 2% | 0%
COc1cc(CNc2nc(C)c(-c3ccn(CC4CCCN(C)C4)n3)s2)ccc1F (centres undefined) | / | / | / | -1% | /
Cc1nc2sccn2c1CN1CCC2(CC1)CC2C(=O)Nc1ccc2c(c1)OCO2 (centres undefined) | / | / | / | 0% | /
Cc1oc(-c2cccc(C(F)(F)F)c2)nc1CN1CCC[C@H]1CO | 0% | 0% | -2 | 0% | 0%
CCSc1nnc(C(C)NS(=O)(=O)c2cccc(Cl)c2C)n1C (centres undefined) | / | / | / | 1% | /
COc1cc(C(=O)Nc2ccc(N(C)C)cc2)cc(OC)c1OC | 8% | -1% | -1 | 11µM* | -5%
COc1cccc(OCc2cc(C3Nc4ccccc4C(=O)N3Cc3ccco3)ccc2OC)c1 (centres undefined) | 7.9µM* | 5% | 1 | 2% | 1%
O=C(CC1Nc2ccccc2NC1=O)Nc1cc(Cl)cc(Cl)c1 (centres undefined) | -1% | 0% | 1 | 8.9µM* | 0%
CCCCCOC(=O)Nc1ccc(S(=O)(=O)Nn2cnnc2)cc1 | 4.5µM* | 0% | -4 | -1%[38.3 µM] | 1%
Cc1ccc2[nH]cc(/C=C/c3cc[n+](C)cc3)c2c1 | / | -1% | 71* | 3.5µM* | /
CN1C(=O)/C(=C\c2ccc(N(C)C)cc2)OC1=S | 0% | 0% | ? | 32µM* | /
CCC(C)Sc1ccc(-c2nc3cc(C)ccn3c2NC2CCCCC2)cc1 (centres undefined) | / | -1% | -3 | 14µM* | /
O=C(NCC1Cc2cc(-c3cncnc3)cc(Cl)c2O1)c1cccc(Cn2cccn2)c1 (centres undefined) | / | / | / | 0% | /
Cc1ccc2c3c(c(SCC(=O)Nc4nonc4C)nc2c1)CCCC3 | -2% | 0% | 1 | 10µM* | 3%
O=C1CC(Sc2nnc(-c3ccccc3O)o2)C(=O)N1c1ccccc1 (centres undefined) | 11% | -1% | -2 | 5%[38.3 µM] | 1%
CCn1c(=O)c(=O)n(CC)c2cc(S(=O)(=O)Nc3ccc(C)cc3)ccc21 | 10µM* | -1% | 1 | 5% | -1%
COc1ccc(N=Cc2c(O)c3ccccc3n2C(C)=O)cc1 | 10% | 0% | 8 | 25µM* | 14%
Nc1ccc2nc(CCCCCCCCc3nc4ccc(N)cc4[nH]3)[nH]c2c1 | ? | 0% | 0 | 3% | ?
Nc1ccc(N2CCCCC2)cc1N1CCCCC1 | ? | 3% | -1 | 16µM* | -2%
Cc1cc(C)n2cc(CSc3nnnn3-c3ccccc3)nc2n1 | 8.9µM* | -1% | -1 | -3% | 1%
COc1ccc(-c2cn3c(C)c(C(=O)Nc4cc(NC(C)=O)ccc4OC)sc3n2)cc1 | -3% | 2% | 15 | 10µM* | 3%
O=[N+]([O-])c1ccccc1N/N=C/c1c[nH]c2ccccc12 | -8% | 0% | -3 | 0% | 0%
O=C(Nc1ncc([N+](=O)[O-])s1)c1cccc([N+](=O)[O-])c1 | -27% | 0% | -4 | 14µM* | -1%
CCN(Cc1ccncc1)S(=O)(=O)c1ccc(C(C)=O)cc1 | 22µM* | -1% | -2 | -2%[38.3 µM] | 3%
SMILES | PKM2 act | B2AR arrestin | IL-2 act | PINK1 modulator | Epigenetic derep
COc1cccc(CNC(=O)c2c(OC)cc(=O)n3c2CCN(C(=O)c2ccccc2Cl)CC3)c1 | / | / | / | 1% | /
CS(=O)(=O)Nc1ccc(C2=NN(C(=O)c3ccco3)C(c3ccc(F)cc3)C2)cc1 (centres undefined) | 13µM* | 3% | -2 | -1% | 3%
CN(Cc1cc(Cl)cc(Cl)c1)[C@H]1C[C@H]2c3[nH]c4ccccc4c3CCN2C(=O)[C@H]1CO | / | / | -3 | 45µM* | /
O=C(NCCc1nnc2n1CCN(Cc1ccccn1)CC2)c1ccc(F)cc1 | / | / | / | 1% | /
CCOC(=O)c1ccc2c(c1)nc(SC/C(O)=C(\C#N)c1nc3ccccc3[nH]1)n2CC | 0% | 0% | 2 | 40µM* | -1%
Cc1ccc2cc(CNCc3cccc4ccccc34)c(N3CCC(O)CC3)nc2c1 | / | / | / | -1% | /
O=C1Nc2ccccc2/C1=C/c1cnc(-c2ccccc2)[nH]1 | 21% | 0% | 1 | 45µM* | 22µM*
Cc1cc(S(=O)(=O)N(Cc2ccccn2)Cc2ccco2)ccc1-n1cnnn1 | 1% | 0% | -3 | / | -1%
COc1ccc(Cc2n[nH]c(=S)n2NC(=O)Nc2ccc(Cl)c(Cl)c2)cc1 | 0% | 0% | 0 | 40µM* | 1%
Cc1cc2c(cc1S(=O)(=O)N1CCc3ccccc31)NC(=O)CO2 | / | 0% | -1 | 1% | 0%
COCCNC(=O)c1cn(C2CCN(C3CCCC3)CC2)nn1 | / | / | / | 0% | /
O=C(NCc1nnc2n1CCN(Cc1ccc(C(F)(F)F)cc1)CC2)c1ccccn1 | / | / | / | 0% | /
CCOC(=O)c1c(NC(=O)c2ccn(CC)n2)sc2c1CCCC2 | 11% | 0% | -1 | 10µM* | 1%
CCOC(=O)c1c(NC(=O)CC2Nc3ccccc3NC2=O)sc(C)c1C (centres undefined) | -3% | -1% | 158* | 13µM* | ?
NS(=O)(=O)c1ccc2c(c1)C(=NO)c1cc(S(N)(=O)=O)ccc1-2 | 4µM* | 0% | -2 | 0% | /
CCOc1ccccc1NC(=O)c1cccc2c1C(=O)N(CCOC)C2 | 4% | -1% | -2 | 2% | -1%
COc1cccc(CNC(=O)CCC2CCCN(C(=O)c3cc(C)on3)C2)c1 (centres undefined) | 6% | -1% | 1 | 1% | 0%
Fc1ccc(F)c(C2=NNC(=Nc3ccccc3F)SC2)c1 | -6% | 0% | 0 | 35µM* | 3%
CCc1ccc(CCC(=O)Nc2nccs2)o1 | -2% | 0% | -1 | 3% | 3%
CNS(=O)(=O)c1cc2c3c(cccc3c1)C(=O)NC2=O | 13µM* | 0% | -3 | -2% | 0%
Nc1c2c(nc3ccn(Cc4ccccc4)c(=O)c13)CCC2 | 14µM* | 0% | 1 | 1% | -3%
COc1ccc(S(=O)(=O)N2CCC(C(=O)c3ccc4c(c3)OCCO4)CC2)cc1 | 0% | -1% | 0 | 8%[38.3 µM] | 0%
Cc1c(C(=O)NCC(C)C)sc2ncnc(NCC3CCCO3)c12 (centres undefined) | / | / | / | 0% | /
